Among the test systems are SR leukemia; RPMI-8226 leukemia; OVCAR-8 ovarian; OVCAR-5 ovarian; OVCAR-4 ovarian; SK-OV-3 ovarian; OVCAR-3 ovarian; HS 578T breast; NCI/ADR-RES ovarian; T-47D breast; BT-549 breast; MDA-MB-435 melanoma; SW-620 colon; MCF7 breast; HCT-116 colon; HCC-2998 colon; KM12 colon.
What all share (assay): NCI-60 one-dose screen, 48 h (100 = growth as untreated, 0 = no growth, -100 = all killed)
Conditions in all cases: 10 µM unless noted

Growth data for 9 compounds are collected here from PubChem BioAssay (NCI).

The panel holds about 83,000 compounds, 20% with a hit somewhere; the sample as a whole holds those more often.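 Single-dose data. Exposure time 48 hours. Values below 10 considered active.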 A number with no mark means an inactive call. Activity calls are given as the source filed them.

With `COc1cc2cc(Oc3ccc(NC(=O)Nc4ccc(Cl)c(Cl)c4)cc3)c(C)nc2cc1OCCN1CCCCC1`, the growth in the assay on SR leukemia is -3.12% (active); in the assay with RPMI-8226 leukemia it was 79.1%; in the assay on OVCAR-8 ovarian, 32.1%; in the assay on OVCAR-5 ovarian, 137%; in the assay on OVCAR-4 ovarian it was -16.5% (active); in the assay on SK-OV-3 ovarian it was 119%. Besides, the growth with OVCAR-3 ovarian is 105%; in the assay on HS 578T breast, 108%; in the assay with NCI/ADR-RES ovarian it was 99.5%; with T-47D breast, 85.9%; in the assay with BT-549 breast, 88.1%; with MDA-MB-435 melanoma it was 74.2%. Further, the growth in the assay on SW-620 colon was 14.4%; in the assay on MCF7 breast it was 55.9%; with HCT-116 colon, 91.3%; with HCC-2998 colon, 104%; in the assay on KM12 colon it was 63.3%.
For the compound `CCN1C(=O)N(CC)C2C1NC(=S)N2/N=C/C=C/c1ccccc1` (configuration not stated), the growth in the assay with SR leukemia was 7.76% (active); in the assay with RPMI-8226 leukemia it was -8.74% (active); with OVCAR-8 ovarian it was 6.3% (active); with OVCAR-5 ovarian, 59.6%; in the assay on OVCAR-4 ovarian it was 46.9%; with SK-OV-3 ovarian, 20.4%. Further, the growth with OVCAR-3 ovarian is -8.49% (active); with HS 578T breast, 13.6%; in the assay with NCI/ADR-RES ovarian it was 0.601% (active); with T-47D breast, 46.5%; in the assay with BT-549 breast it was -10.3% (active); in the assay on MDA-MB-435 melanoma, -42.1% (active). The growth in the assay with SW-620 colon is 25.6%; in the assay with MCF7 breast, 13.8%; with HCT-116 colon, 5.71% (active); with HCC-2998 colon, 19%; in the assay with KM12 colon, 8.65% (active).
`Fc1ccc(/C=C/c2cc(/C=C/c3ccc(F)cc3)n(-c3cc(F)cc(F)c3)n2)cc1`: the growth was 87.5% in the assay on SR leukemia; 73.8% in the assay on RPMI-8226 leukemia; 112% in the assay on OVCAR-8 ovarian; 95.2% with OVCAR-5 ovarian; 107% in the assay with OVCAR-4 ovarian; 97.4% with SK-OV-3 ovarian. Besides, the growth is 108% in the assay with OVCAR-3 ovarian; 114% with HS 578T breast; 101% with NCI/ADR-RES ovarian; 80.2% in the assay on T-47D breast; 97.6% in the assay with BT-549 breast; 103% with MDA-MB-435 melanoma. Besides, the growth was 104% in the assay on SW-620 colon; 89% in the assay on MCF7 breast; 84.5% in the assay on HCT-116 colon; 93.4% with HCC-2998 colon; 105% in the assay with KM12 colon.
As to `CCCCCCCCCCCCCC[n+]1ccc2c(C)c3c(c(C)c2c1)c1cc(O)ccc1n3CC`, the growth was -52.5% (active) in the assay with SR leukemia; -51.5% (active) with RPMI-8226 leukemia; -43.4% (active) in the assay with OVCAR-8 ovarian; -60.9% (active) in the assay on OVCAR-5 ovarian; -59.8% (active) in the assay on OVCAR-4 ovarian; -19% (active) in the assay with SK-OV-3 ovarian. For the same compound, the growth in the assay on OVCAR-3 ovarian was -95.3% (active); in the assay with HS 578T breast it was -41.3% (active); with T-47D breast, -25.5% (active); in the assay with BT-549 breast it was -74.3% (active); in the assay on MDA-MB-435 melanoma, -92.6% (active); in the assay with SW-620 colon it was -72.2% (active). Moreover, the growth is -70.3% (active) in the assay on MCF7 breast, -79.4% (active) in the assay with HCT-116 colon, -64.6% (active) with HCC-2998 colon and -67.3% (active) with KM12 colon.
As to `C/C(=N\NC(=O)c1ccc(C(C)(C)C)cc1)c1ccc(O)cc1O`, the growth was 19.2% with SR leukemia; 28.5% in the assay on RPMI-8226 leukemia; 22.9% in the assay with OVCAR-8 ovarian; 39.9% in the assay on OVCAR-5 ovarian; 15% in the assay with OVCAR-4 ovarian; 27.7% in the assay on SK-OV-3 ovarian. In addition, the growth in the assay with OVCAR-3 ovarian is 6.18% (active); in the assay on HS 578T breast it was 59.8%; in the assay with NCI/ADR-RES ovarian, 10.3%; with T-47D breast it was 24.4%; with BT-549 breast it was 31.2%; in the assay with MDA-MB-435 melanoma, 27.7%. In addition, the growth was 29.9% in the assay on SW-620 colon; 4.92% (active) in the assay with MCF7 breast; 18.5% with HCT-116 colon; 8.71% (active) with HCC-2998 colon; 22.8% in the assay with KM12 colon.
With `COc1cccc(C2C3=C(COC3=O)N(CCO)c3cc4c(cc32)OCCO4)c1` (configuration not stated), the growth in the assay on SR leukemia is 9.73% (active); in the assay with RPMI-8226 leukemia, 25.4%; in the assay on OVCAR-8 ovarian, 27.7%; in the assay with OVCAR-5 ovarian, 29.8%; in the assay with OVCAR-4 ovarian, 24.2%; in the assay on SK-OV-3 ovarian, 22.6%. Further, the growth in the assay with OVCAR-3 ovarian is -59.7% (active); with HS 578T breast, -5.22% (active); in the assay with NCI/ADR-RES ovarian it was -35.1% (active); with T-47D breast, 65.3%; with BT-549 breast it was 14.5%; in the assay on MDA-MB-435 melanoma, -28.2% (active). The growth in the assay with SW-620 colon was 17.7%; with MCF7 breast it was 13.1%; in the assay on HCT-116 colon, 3.53% (active); with HCC-2998 colon it was 4.51% (active); in the assay with KM12 colon, -11.8% (active).
Turning to `CCNc1nc(-c2ccc(Cl)c(OC)c2)c(-c2ccnc(NCCNS(=O)(=O)c3ccc(Cl)cc3)n2)s1`, the growth in the assay with SR leukemia was 21.5%; in the assay with RPMI-8226 leukemia, 21.4%; in the assay with OVCAR-8 ovarian, 37.9%; in the assay on OVCAR-5 ovarian, 40.7%; in the assay with OVCAR-4 ovarian, 31.8%; with SK-OV-3 ovarian, 1.58% (active). In addition, the growth with OVCAR-3 ovarian is -3.31% (active); in the assay on HS 578T breast it was 24.1%; in the assay on NCI/ADR-RES ovarian, 33%; with T-47D breast, 32.5%; with BT-549 breast, 5.74% (active); in the assay on MDA-MB-435 melanoma, 6.21% (active). For the same compound, the growth with SW-620 colon is 29.5%; with MCF7 breast, 6.61% (active); in the assay with HCT-116 colon, 7.13% (active); with HCC-2998 colon, 56.3%; in the assay with KM12 colon, 48.8%.
As for `CS(=O)(=O)c1ccc(/C(=N/NC(N)=S)c2ccc(F)cc2)cc1`, the growth in the assay with SR leukemia was 103%; with RPMI-8226 leukemia, 99.5%; in the assay on OVCAR-8 ovarian, 103%; in the assay on OVCAR-5 ovarian, 104%; with OVCAR-4 ovarian, 104%; with SK-OV-3 ovarian, 112%. In addition, the growth was 108% in the assay with OVCAR-3 ovarian; 102% in the assay with HS 578T breast; 102% with NCI/ADR-RES ovarian; 88.2% in the assay on T-47D breast; 102% in the assay on BT-549 breast; 102% in the assay with MDA-MB-435 melanoma. For the same compound, the growth with SW-620 colon was 101%; in the assay with MCF7 breast, 89.9%; in the assay with HCT-116 colon it was 95.7%; in the assay on HCC-2998 colon it was 104%; in the assay with KM12 colon, 101%.
Regarding `COc1cc2c(cc1-c1c(C)noc1C)ncc1nc(C3CCOCC3)n(C3CCC(OC(F)F)CC3)c12` (configuration not stated), the growth is 36.4% in the assay on SR leukemia; 18% with RPMI-8226 leukemia; 69.1% in the assay with OVCAR-8 ovarian; 71% in the assay with OVCAR-5 ovarian; 48.8% in the assay with OVCAR-4 ovarian; 17.3% with SK-OV-3 ovarian. Also, the growth with OVCAR-3 ovarian is 44.7%; in the assay with HS 578T breast, 54.9%; in the assay with NCI/ADR-RES ovarian, 53.7%; in the assay on T-47D breast it was 11.3%; with BT-549 breast, 77.1%; with MDA-MB-435 melanoma, 48.9%. Also, the growth in the assay with SW-620 colon was 76.3%; with MCF7 breast it was 18.5%; in the assay on HCT-116 colon it was 66.1%; in the assay with HCC-2998 colon, 56.5%; in the assay on KM12 colon it was 44.3%.
